This note sets out measurements from article PMC9911399, “Two distinct binding modes provide the RNA-binding protein RbFox with extraordinary sequence specificity”.

Substitutions are numbered along the chain they refer to; changes in the protein carry UniProt numbers. Whole data set: some 16,000 sequences, median “ka relative to ugcaugu” near 0.0091, cut for the highest 2% near 0.032. The list comes from a sample in which the highest values are over-represented; it also holds similar and randomly drawn sequences.

The labels stand for the following.
T1: RBFOX1 RRM (Homo sapiens, UniProt Q9NWB1 109-208)
T1 sequence: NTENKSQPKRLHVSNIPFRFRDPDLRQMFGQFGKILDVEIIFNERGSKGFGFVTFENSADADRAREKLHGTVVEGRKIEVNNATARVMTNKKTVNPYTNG

B1: GCGUGUG (DNA:RNA)
RNA: GGGAGACCGGAAUUCAGAUUGUCCGCGUGUGUUAAAUCCCGUCGUAGCCACCA
DNA 1: CAATCTGAATTCCGGTCTCCC
DNA 2: TGGTGGCTACGACGGGATT
B2: UCUAACG (DNA:RNA)
RNA: B1 RNA with G25U, G27U, U28A, G29A, U30C
DNA 1: CAATCTGAATTCCGGTCTCCC
DNA 2: TGGTGGCTACGACGGGATT
B3: UCCCUGA (DNA:RNA)
RNA: B1 RNA with G25U, G27C, U28C, G29U, U30G, G31A
DNA 1: CAATCTGAATTCCGGTCTCCC
DNA 2: TGGTGGCTACGACGGGATT
B4: UCAAAGA (DNA:RNA)
RNA: B1 RNA with G25U, G27A, U28A, G29A, U30G, G31A
DNA 1: CAATCTGAATTCCGGTCTCCC
DNA 2: TGGTGGCTACGACGGGATT
B5: UGCAGCC (DNA:RNA)
RNA: B1 RNA with G25U, C26G, G27C, U28A, U30C, G31C
DNA 1: CAATCTGAATTCCGGTCTCCC
DNA 2: TGGTGGCTACGACGGGATT
B6: CGUUGGA (DNA:RNA)
RNA: B1 RNA with G25C, C26G, G27U, U30G, G31A
DNA 1: CAATCTGAATTCCGGTCTCCC
DNA 2: TGGTGGCTACGACGGGATT
B7: GGACCUA (DNA:RNA)
RNA: B1 RNA with C26G, G27A, U28C, G29C, G31A
DNA 1: CAATCTGAATTCCGGTCTCCC
DNA 2: TGGTGGCTACGACGGGATT
B8: CCGGGUC (DNA:RNA)
RNA: B1 RNA with G25C, U28G, G31C
DNA 1: CAATCTGAATTCCGGTCTCCC
DNA 2: TGGTGGCTACGACGGGATT
B9: GGGGUCU (DNA:RNA)
RNA: B1 RNA with C26G, U28G, G29U, U30C, G31U
DNA 1: CAATCTGAATTCCGGTCTCCC
DNA 2: TGGTGGCTACGACGGGATT
B10: CGGGUCU (DNA:RNA)
RNA: B1 RNA with G25C, C26G, U28G, G29U, U30C, G31U
DNA 1: CAATCTGAATTCCGGTCTCCC
DNA 2: TGGTGGCTACGACGGGATT
B11: GGGUCUU (DNA:RNA)
RNA: B1 RNA with C26G, G29C, G31U
DNA 1: CAATCTGAATTCCGGTCTCCC
DNA 2: TGGTGGCTACGACGGGATT
B12: CGGGGUC (DNA:RNA)
RNA: B1 RNA with G25C, C26G, U28G, G31C
DNA 1: CAATCTGAATTCCGGTCTCCC
DNA 2: TGGTGGCTACGACGGGATT
B13: GGGGGUC (DNA:RNA)
RNA: B1 RNA with C26G, U28G, G31C
DNA 1: CAATCTGAATTCCGGTCTCCC
DNA 2: TGGTGGCTACGACGGGATT
B14: UACCUCU (DNA:RNA)
RNA: GGGAGACCGGAAUUCAGAUUGUCCUACCUCUUUAAAUCCCGUCGUAGCCACCA
DNA 1: CAATCTGAATTCCGGTCTCCC
DNA 2: TGGTGGCTACGACGGGATT
B15: CUGGGAG (DNA:RNA)
RNA: B1 RNA with G25C, C26U, U28G, U30A
DNA 1: CAATCTGAATTCCGGTCTCCC
DNA 2: TGGTGGCTACGACGGGATT
B16: GUUAGAA (DNA:RNA)
RNA: B1 RNA with C26U, G27U, U28A, U30A, G31A
DNA 1: CAATCTGAATTCCGGTCTCCC
DNA 2: TGGTGGCTACGACGGGATT
B17: AGUGUCU (DNA:RNA)
RNA: B14 RNA with U25A, A26G, C27U, C28G
DNA 1: CAATCTGAATTCCGGTCTCCC
DNA 2: TGGTGGCTACGACGGGATT
B18: AGAUAUU (DNA:RNA)
RNA: B1 RNA with G25A, C26G, G27A, G29A, G31U
DNA 1: CAATCTGAATTCCGGTCTCCC
DNA 2: TGGTGGCTACGACGGGATT
B19: AGUGGUA (DNA:RNA)
RNA: B1 RNA with G25A, C26G, G27U, U28G, G31A
DNA 1: CAATCTGAATTCCGGTCTCCC
DNA 2: TGGTGGCTACGACGGGATT
B20: GGGGCAA (DNA:RNA)
RNA: B1 RNA with C26G, U28G, G29C, U30A, G31A
DNA 1: CAATCTGAATTCCGGTCTCCC
DNA 2: TGGTGGCTACGACGGGATT
B21: GGGCAAA (DNA:RNA)
RNA: B1 RNA with C26G, U28C, G29A, U30A, G31A
DNA 1: CAATCTGAATTCCGGTCTCCC
DNA 2: TGGTGGCTACGACGGGATT
B22: GGGGCAG (DNA:RNA)
RNA: B1 RNA with C26G, U28G, G29C, U30A
DNA 1: CAATCTGAATTCCGGTCTCCC
DNA 2: TGGTGGCTACGACGGGATT
B23: GGGCAGU (DNA:RNA)
RNA: B1 RNA with C26G, U28C, G29A, U30G, G31U
DNA 1: CAATCTGAATTCCGGTCTCCC
DNA 2: TGGTGGCTACGACGGGATT
B24: CGGGCAG (DNA:RNA)
RNA: B1 RNA with G25C, C26G, U28G, G29C, U30A
DNA 1: CAATCTGAATTCCGGTCTCCC
DNA 2: TGGTGGCTACGACGGGATT
B25: CGGGCAA (DNA:RNA)
RNA: B1 RNA with G25C, C26G, U28G, G29C, U30A, G31A
DNA 1: CAATCTGAATTCCGGTCTCCC
DNA 2: TGGTGGCTACGACGGGATT

The target of the test is T1, RBFOX1 RRM. Nature of the test: EMSA; HiTS-Eq, 1 nM pool, 10 min; buffer printed only for the single-RNA assays: 10 mM Tris pH 7.5, 150 mM NaCl, 3.4 mM EDTA, 0.001% NP-40, 30 C. As to conditions: tags: His6 N-terminal (pET28a); label: 5' 32P. The essentials: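 These values rest on relative association constants, computed from read-count changes of each RNA species versus the control reaction and normalised to the cognate motif. Reads came from free RNA recovered by 8% native PAGE after purified RbFox RRM (wild type or mutant) at increasing concentrations was equilibrated for 10 min in 50 µL with 1 nM of a 5′-radiolabelled pool with 7 randomized nucleotides and DNA-annealed flanks.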
Background: A gel shift assay detects complexes by their altered migration in electrophoresis.
In the case of B1, the binding signal was 0.0222 KA relative to UGCAUGU.

As for B2, the binding signal was 0.00601 KA relative to UGCAUGU.

B3: the binding signal was 0.00782 KA relative to UGCAUGU.

B4: the binding signal was 0.00287 KA relative to UGCAUGU.

For B5, the binding signal was 0.0108 KA relative to UGCAUGU.

For the molecule B6, the binding signal is 0.00714 KA relative to UGCAUGU.

Regarding B7, the binding signal was 0.0035 KA relative to UGCAUGU.

Take B8: the binding signal is 0.0244 KA relative to UGCAUGU.

As to B9, the binding signal is 0.0436 KA relative to UGCAUGU.

Consider B10, for which the binding signal is 0.0296 KA relative to UGCAUGU.

B11: the binding signal was 0.00918 KA relative to UGCAUGU.

Take B12: the binding signal is 0.0407 KA relative to UGCAUGU.

As to B13, the binding signal is 0.0306 KA relative to UGCAUGU.

Consider B14, for which the binding signal was 0.00134 KA relative to UGCAUGU.

B15: the binding signal is 0.0142 KA relative to UGCAUGU.

In the case of B16, the binding signal is 0.0142 KA relative to UGCAUGU.

Regarding B17, the binding signal is 0.0109 KA relative to UGCAUGU.

On to B18, for which the binding signal is 0.00865 KA relative to UGCAUGU.

Consider B19, for which the binding signal is 0.0144 KA relative to UGCAUGU.

On to B20, for which the binding signal was 0.032 KA relative to UGCAUGU.

B21: the binding signal is 0.0043 KA relative to UGCAUGU.

With B22, the binding signal was 0.0491 KA relative to UGCAUGU.

In the case of B23, the binding signal is 0.0161 KA relative to UGCAUGU.

Turning to B24, the binding signal was 0.0252 KA relative to UGCAUGU.

For B25, the binding signal is 0.0227 KA relative to UGCAUGU.
